Legend:
Test in all cases: DAPPL (digital affinity profiling via proximity ligation, sequencing); 10 mM Tris-HCl pH 7.5, 50 mM NaCl, 1 mM DTT, 4% glycerol, room temperature, 30 min; GST-TFs on glutathione beads, 16-mer random dsDNA library, 0.1% formaldehyde crosslink after washing; high values mean tight binding
FLI1 = biological target: T1, FLI1 (Homo sapiens, UniProt Q01543 1-452); settings: protein: recombinant; tags: N-terminal GST; dsDNA, one strand shown
T1 sequence: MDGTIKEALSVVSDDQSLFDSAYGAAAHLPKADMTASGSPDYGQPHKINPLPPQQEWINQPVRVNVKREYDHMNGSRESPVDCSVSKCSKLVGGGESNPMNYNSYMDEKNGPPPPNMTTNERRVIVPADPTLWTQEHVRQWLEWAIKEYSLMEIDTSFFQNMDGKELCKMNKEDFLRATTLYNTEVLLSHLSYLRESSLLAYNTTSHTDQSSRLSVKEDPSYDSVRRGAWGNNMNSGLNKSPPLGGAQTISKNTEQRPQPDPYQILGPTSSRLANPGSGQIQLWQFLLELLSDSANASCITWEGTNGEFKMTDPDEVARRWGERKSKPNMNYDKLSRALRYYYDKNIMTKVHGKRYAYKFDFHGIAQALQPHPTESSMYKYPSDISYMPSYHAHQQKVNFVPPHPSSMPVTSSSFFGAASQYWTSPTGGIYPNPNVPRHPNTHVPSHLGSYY
Method in brief: (§1)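 Sequencing on an Illumina NextSeq500 followed washing, crosslinking with 0.1% formaldehyde, proximity ligation (BsaI/T4 ligase, 1 h, 37 °C) and PCR amplification of pools that had been incubated for 30 min at room temperature with 200 nmole of a random double-stranded 16-mer DNA library in Tris/NaCl/DTT/glycerol buffer. Each pool held DNA-barcoded human transcription factors, expressed in yeast as GST fusions and captured on glutathione beads, plus a tag-only sample. Binding signal is a hexamer's read frequency for a factor divided by its frequency in the tag-only sample.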

ELK1 = biological target: T2, ELK1 (Homo sapiens, UniProt P19419 1-428); settings: protein: recombinant; tags: N-terminal GST; dsDNA, one strand shown
T2 sequence: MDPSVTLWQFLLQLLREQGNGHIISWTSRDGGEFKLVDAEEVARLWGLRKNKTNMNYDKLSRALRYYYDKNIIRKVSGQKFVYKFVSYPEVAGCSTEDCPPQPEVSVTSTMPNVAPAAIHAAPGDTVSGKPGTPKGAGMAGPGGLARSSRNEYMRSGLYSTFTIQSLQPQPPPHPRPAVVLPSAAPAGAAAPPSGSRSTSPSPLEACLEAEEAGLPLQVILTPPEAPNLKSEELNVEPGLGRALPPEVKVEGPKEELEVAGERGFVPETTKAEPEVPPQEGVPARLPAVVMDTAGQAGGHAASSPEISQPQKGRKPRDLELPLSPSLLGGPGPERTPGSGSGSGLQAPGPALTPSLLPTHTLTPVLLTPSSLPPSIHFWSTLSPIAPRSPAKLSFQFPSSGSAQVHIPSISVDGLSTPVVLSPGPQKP
Method in brief: as §1

GABPA = biological target: T3, GABPA (Homo sapiens, UniProt Q06546 1-454); settings: protein: recombinant; tags: N-terminal GST; dsDNA, one strand shown
T3 sequence: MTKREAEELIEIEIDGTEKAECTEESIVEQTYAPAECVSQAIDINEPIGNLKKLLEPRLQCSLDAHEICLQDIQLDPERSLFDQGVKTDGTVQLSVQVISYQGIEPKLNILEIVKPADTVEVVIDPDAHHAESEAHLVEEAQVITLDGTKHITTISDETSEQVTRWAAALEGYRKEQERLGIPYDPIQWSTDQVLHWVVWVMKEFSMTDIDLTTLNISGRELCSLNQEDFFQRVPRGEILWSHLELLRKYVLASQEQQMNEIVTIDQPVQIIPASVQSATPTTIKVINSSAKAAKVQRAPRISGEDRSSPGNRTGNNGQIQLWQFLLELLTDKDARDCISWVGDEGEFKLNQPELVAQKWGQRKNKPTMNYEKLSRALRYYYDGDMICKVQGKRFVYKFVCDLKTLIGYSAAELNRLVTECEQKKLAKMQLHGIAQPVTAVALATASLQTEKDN
Method in brief: as §1

ERG = biological target: T4, ERG (Homo sapiens, UniProt P11308 1-479); settings: protein: recombinant; tags: N-terminal GST; dsDNA, one strand shown
T4 sequence: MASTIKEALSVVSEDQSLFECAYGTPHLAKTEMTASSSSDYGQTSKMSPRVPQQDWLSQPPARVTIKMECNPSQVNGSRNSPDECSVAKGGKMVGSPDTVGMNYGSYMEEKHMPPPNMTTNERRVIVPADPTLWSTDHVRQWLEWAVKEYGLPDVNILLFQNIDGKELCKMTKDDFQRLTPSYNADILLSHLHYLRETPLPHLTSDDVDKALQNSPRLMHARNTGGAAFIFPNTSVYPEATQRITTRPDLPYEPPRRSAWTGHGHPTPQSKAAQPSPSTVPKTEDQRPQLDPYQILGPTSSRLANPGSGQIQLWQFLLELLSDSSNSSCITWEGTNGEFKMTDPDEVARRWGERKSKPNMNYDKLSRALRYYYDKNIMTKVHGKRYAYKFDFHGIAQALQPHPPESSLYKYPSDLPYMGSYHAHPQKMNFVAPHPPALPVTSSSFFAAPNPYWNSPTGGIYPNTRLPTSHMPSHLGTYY
Method in brief: as §1

ELF1 = ELF1 (Homo sapiens, UniProt P32519 1-619); settings: protein: recombinant; tags: N-terminal GST; dsDNA, one strand shown
Method in brief: as §1

EHF = biological target: T5, EHF (Homo sapiens, UniProt Q9NZC4 1-300); settings: protein: recombinant; tags: N-terminal GST; dsDNA, one strand shown
T5 sequence: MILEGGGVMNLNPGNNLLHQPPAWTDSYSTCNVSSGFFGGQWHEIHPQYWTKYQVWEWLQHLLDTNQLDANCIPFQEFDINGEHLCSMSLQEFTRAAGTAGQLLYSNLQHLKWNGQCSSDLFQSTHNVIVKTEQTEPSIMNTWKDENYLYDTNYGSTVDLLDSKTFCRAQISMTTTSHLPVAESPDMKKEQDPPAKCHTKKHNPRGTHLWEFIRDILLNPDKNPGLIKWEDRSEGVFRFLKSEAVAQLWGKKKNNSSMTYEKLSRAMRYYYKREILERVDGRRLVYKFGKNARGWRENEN
Method in brief: as §1

SPI1 = SPI1 (Homo sapiens, UniProt P17947 1-270); settings: protein: recombinant; tags: N-terminal GST; dsDNA, one strand shown
Method in brief: as §1

SPIB = SPIB (Homo sapiens, UniProt Q01892 1-262); settings: protein: recombinant; tags: N-terminal GST; dsDNA, one strand shown
Method in brief: as §1

ELK3 = biological target: T6, ELK3 (Homo sapiens, UniProt P41970 1-407); settings: protein: recombinant; tags: N-terminal GST; dsDNA, one strand shown
T6 sequence: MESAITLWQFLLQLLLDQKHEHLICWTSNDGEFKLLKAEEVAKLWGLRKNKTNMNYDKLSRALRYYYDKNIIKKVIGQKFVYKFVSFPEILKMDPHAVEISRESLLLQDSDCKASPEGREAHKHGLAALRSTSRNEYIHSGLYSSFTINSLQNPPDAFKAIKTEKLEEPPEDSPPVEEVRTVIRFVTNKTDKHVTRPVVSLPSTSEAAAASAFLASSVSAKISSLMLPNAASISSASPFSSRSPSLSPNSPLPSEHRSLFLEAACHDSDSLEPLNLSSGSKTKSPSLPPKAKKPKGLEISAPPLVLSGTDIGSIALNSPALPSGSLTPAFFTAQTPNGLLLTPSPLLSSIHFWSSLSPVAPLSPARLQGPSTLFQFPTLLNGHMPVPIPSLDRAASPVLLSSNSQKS
Method in brief: as §1

FEV = biological target: T7, FEV (Homo sapiens, UniProt Q99581 1-238); settings: protein: recombinant; tags: N-terminal GST; dsDNA, one strand shown
T7 sequence: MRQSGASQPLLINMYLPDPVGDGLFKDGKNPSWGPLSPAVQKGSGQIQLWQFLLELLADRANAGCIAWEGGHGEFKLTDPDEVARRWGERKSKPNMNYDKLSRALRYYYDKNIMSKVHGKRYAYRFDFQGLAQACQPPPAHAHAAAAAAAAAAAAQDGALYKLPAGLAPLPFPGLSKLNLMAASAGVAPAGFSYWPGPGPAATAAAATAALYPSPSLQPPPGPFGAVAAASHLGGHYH
Method in brief: as §1

ETV5 = ETV5 (Homo sapiens, UniProt P41161 1-510); settings: protein: recombinant; tags: N-terminal GST; dsDNA, one strand shown
Method in brief: as §1

HSF1 = HSF1 (Homo sapiens, UniProt Q00613 1-529); settings: protein: recombinant; tags: N-terminal GST; chain copies: 3; dsDNA, one strand shown
Method in brief: as §1

SPIC = biological target: T8, SPIC (Homo sapiens, UniProt Q8N5J4 1-248); settings: protein: recombinant; tags: N-terminal GST; dsDNA, one strand shown
T8 sequence: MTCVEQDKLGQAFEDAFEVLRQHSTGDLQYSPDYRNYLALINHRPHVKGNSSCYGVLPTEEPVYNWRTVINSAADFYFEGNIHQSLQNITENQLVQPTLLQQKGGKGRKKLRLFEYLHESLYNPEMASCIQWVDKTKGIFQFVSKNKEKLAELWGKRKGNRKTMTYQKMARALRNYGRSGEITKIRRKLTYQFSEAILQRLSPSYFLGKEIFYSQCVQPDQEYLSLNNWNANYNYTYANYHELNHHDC
Method in brief: as §1

ELF4 = ELF4 (Homo sapiens, UniProt Q99607 1-663); settings: protein: recombinant; tags: N-terminal GST; dsDNA, one strand shown
Method in brief: as §1

ELK4 = biological target: T9, ELK4 (Homo sapiens, UniProt P28324-2 1-405); settings: protein: recombinant; tags: N-terminal GST; dsDNA, one strand shown
T9 sequence: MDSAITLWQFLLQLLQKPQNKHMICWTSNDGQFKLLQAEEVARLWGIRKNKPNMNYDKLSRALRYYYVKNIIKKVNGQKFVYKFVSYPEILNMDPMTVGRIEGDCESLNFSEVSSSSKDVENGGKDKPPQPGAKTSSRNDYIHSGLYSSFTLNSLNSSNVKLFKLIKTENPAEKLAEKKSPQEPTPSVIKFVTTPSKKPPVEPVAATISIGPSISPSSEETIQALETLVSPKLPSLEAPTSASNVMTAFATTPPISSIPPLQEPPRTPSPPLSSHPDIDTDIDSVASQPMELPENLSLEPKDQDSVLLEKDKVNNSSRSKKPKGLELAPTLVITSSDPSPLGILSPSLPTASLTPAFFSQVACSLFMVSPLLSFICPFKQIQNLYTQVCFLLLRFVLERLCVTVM
Method in brief: as §1

ETV2 = biological target: T10, ETV2 (Homo sapiens, UniProt O00321 1-342); settings: protein: recombinant; tags: N-terminal GST; dsDNA, one strand shown
T10 sequence: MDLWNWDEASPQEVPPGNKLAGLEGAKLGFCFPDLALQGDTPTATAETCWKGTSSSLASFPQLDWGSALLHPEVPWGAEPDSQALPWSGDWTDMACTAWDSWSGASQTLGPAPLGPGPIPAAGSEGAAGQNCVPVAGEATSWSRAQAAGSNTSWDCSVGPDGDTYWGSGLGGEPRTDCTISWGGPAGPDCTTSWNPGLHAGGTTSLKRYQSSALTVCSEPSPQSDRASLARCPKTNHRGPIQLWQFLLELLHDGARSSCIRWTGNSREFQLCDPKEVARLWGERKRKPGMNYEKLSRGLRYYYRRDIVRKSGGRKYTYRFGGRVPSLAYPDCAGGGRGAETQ
Method in brief: as §1

ELF3 = biological target: T11, ELF3 (Homo sapiens, UniProt P78545 1-371); settings: protein: recombinant; tags: N-terminal GST; dsDNA, one strand shown
T11 sequence: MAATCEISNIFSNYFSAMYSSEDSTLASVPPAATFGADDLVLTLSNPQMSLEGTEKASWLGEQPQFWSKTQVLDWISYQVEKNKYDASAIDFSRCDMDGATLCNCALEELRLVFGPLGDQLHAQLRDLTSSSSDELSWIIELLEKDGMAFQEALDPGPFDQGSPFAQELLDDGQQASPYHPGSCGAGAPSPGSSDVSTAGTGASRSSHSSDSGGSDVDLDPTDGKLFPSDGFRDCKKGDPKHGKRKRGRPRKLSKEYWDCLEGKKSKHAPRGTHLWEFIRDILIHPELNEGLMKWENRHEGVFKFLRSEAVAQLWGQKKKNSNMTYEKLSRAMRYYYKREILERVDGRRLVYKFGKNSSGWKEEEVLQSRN
Method in brief: as §1

CRX = CRX (Homo sapiens, UniProt O43186 1-299); settings: protein: recombinant; tags: N-terminal GST; dsDNA, one strand shown
Method in brief: as §1

ETV1 = ETV1 (Homo sapiens, UniProt P50549 1-477); settings: protein: recombinant; tags: N-terminal GST; dsDNA, one strand shown
Method in brief: as §1

Chain of CRX (O43186 whole entry): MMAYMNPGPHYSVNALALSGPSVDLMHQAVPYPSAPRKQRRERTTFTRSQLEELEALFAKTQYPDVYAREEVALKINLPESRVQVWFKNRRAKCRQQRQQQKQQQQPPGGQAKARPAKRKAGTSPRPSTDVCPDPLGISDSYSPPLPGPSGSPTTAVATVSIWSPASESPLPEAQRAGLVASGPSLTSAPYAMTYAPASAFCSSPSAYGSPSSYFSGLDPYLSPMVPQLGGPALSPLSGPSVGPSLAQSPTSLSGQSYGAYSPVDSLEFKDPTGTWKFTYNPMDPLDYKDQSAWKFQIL
Chain of ELF1 (P32519 whole entry): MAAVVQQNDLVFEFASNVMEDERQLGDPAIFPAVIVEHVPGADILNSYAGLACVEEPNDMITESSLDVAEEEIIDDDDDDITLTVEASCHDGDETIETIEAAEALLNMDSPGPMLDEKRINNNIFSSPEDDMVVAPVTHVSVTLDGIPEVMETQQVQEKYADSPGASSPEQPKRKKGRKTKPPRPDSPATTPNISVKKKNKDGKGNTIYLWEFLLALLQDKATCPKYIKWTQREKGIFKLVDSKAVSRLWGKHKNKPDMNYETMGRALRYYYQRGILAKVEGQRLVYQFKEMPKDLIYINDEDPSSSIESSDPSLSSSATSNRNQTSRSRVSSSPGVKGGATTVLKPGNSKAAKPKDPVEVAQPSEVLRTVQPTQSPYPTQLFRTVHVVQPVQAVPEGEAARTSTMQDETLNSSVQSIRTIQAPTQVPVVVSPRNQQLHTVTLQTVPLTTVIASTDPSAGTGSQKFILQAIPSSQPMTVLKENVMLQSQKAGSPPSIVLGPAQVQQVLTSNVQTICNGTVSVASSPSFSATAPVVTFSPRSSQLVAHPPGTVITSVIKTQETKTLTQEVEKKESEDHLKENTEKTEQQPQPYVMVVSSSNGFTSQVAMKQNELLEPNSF
Chain of SPIB (Q01892 whole entry): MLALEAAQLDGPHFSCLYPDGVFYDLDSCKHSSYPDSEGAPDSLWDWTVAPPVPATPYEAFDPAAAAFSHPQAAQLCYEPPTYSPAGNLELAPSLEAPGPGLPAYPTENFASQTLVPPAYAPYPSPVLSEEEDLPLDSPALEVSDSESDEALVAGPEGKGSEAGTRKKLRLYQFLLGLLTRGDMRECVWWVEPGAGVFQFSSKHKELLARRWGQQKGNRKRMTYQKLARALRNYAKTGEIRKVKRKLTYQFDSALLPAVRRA
Chain of ELF4 (Q99607 whole entry): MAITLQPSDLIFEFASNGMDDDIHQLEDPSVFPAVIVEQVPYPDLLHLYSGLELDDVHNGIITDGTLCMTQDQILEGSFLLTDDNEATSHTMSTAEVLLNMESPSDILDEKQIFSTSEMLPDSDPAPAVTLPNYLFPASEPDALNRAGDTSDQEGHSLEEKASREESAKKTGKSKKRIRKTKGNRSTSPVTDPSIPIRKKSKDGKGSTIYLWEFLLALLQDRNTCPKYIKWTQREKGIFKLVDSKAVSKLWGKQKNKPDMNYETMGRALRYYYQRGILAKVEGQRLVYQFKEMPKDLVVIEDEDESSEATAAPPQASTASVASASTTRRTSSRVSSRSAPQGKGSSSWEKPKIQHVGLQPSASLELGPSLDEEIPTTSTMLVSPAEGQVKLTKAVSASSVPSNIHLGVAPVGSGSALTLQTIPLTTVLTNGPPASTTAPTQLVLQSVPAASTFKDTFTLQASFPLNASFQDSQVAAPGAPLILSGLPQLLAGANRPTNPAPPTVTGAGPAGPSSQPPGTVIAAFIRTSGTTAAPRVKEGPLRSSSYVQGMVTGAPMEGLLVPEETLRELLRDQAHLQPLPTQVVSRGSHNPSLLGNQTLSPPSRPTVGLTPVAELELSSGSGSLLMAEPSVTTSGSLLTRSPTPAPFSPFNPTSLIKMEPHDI
Chain of ETV1 (P50549 whole entry): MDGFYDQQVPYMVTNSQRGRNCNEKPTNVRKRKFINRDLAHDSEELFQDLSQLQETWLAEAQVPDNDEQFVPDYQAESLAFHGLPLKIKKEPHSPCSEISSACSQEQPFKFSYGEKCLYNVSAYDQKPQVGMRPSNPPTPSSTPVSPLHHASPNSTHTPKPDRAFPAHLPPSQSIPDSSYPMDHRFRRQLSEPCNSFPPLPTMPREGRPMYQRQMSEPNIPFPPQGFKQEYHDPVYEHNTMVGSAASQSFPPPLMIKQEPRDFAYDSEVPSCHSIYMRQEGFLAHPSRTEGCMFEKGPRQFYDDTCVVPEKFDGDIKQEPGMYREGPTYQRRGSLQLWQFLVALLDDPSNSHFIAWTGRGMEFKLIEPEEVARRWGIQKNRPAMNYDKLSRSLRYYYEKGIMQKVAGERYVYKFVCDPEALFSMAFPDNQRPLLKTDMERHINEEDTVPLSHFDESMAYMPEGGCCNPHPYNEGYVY
Chain of HSF1 (Q00613 whole entry): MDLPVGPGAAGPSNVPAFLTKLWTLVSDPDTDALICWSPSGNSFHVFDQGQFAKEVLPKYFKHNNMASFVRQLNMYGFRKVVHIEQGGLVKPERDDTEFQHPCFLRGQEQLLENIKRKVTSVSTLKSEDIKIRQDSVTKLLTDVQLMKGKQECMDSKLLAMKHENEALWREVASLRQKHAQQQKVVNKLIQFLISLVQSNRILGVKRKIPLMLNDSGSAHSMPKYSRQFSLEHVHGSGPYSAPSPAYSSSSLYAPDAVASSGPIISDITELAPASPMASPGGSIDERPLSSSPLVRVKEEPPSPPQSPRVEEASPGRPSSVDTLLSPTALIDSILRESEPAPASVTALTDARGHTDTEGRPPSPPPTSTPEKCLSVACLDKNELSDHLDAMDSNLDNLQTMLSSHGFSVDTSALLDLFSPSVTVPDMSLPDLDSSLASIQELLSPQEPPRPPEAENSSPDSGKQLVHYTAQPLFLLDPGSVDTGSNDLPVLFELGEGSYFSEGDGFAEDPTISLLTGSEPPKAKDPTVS
Chain of ETV5 (P41161 whole entry): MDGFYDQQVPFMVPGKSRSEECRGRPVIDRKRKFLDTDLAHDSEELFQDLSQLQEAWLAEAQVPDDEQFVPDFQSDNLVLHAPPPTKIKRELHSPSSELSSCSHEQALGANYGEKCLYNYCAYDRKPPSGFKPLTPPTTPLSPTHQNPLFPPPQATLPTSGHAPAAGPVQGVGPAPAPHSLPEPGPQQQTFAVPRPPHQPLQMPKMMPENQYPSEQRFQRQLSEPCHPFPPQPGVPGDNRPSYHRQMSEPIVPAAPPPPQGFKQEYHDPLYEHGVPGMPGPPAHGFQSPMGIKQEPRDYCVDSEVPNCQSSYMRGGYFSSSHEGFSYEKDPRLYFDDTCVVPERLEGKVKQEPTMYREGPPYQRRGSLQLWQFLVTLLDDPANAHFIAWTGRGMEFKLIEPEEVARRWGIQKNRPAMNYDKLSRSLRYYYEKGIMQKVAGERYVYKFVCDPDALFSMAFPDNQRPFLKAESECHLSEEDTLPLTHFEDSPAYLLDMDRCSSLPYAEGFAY

**Q.** What does the source list for ACTGAT?
**A.** binding signal (FLI1): 1.22 fold enrichment (6-mer frequency, TF over GST control); binding signal (ELK1): 1.31 fold enrichment (6-mer frequency, TF over GST control); binding signal (GABPA): 1.27 fold enrichment (6-mer frequency, TF over GST control); binding signal (ERG): 1.3 fold enrichment (6-mer frequency, TF over GST control); binding signal (ELF1): 1.28 fold enrichment (6-mer frequency, TF over GST control); binding signal (EHF): 1.27 fold enrichment (6-mer frequency, TF over GST control); binding signal (SPI1): 1.31 fold enrichment (6-mer frequency, TF over GST control); binding signal (SPIB): 1.19 fold enrichment (6-mer frequency, TF over GST control); binding signal (ELK3): 1.26 fold enrichment (6-mer frequency, TF over GST control); binding signal (FEV): 1.19 fold enrichment (6-mer frequency, TF over GST control); binding signal (ETV5): 1.21 fold enrichment (6-mer frequency, TF over GST control); binding signal (HSF1): 1.22 fold enrichment (6-mer frequency, TF over GST control); binding signal (SPIC): 1.51 fold enrichment (6-mer frequency, TF over GST control); binding signal (ELF4): 1.23 fold enrichment (6-mer frequency, TF over GST control); binding signal (ELK4): 1.34 fold enrichment (6-mer frequency, TF over GST control); binding signal (ETV2): 1.19 fold enrichment (6-mer frequency, TF over GST control); binding signal (ELF3): 1.21 fold enrichment (6-mer frequency, TF over GST control); binding signal (CRX): 1.38 fold enrichment (6-mer frequency, TF over GST control); binding signal (ETV1): 1.32 fold enrichment (6-mer frequency, TF over GST control)
